# ERp5 block: blocks human ERp5 reductase activity on insulin | 350,000 tested, 0.05% active | ERp5 insulin aggregation, absorbance 650 nm, 90 min | inhibition, % at 9.99 µM | AID 651711 | Q15084;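 active = mean replicate inhibition above about 25%, with every replicate also reaching it, limit read from the data, passing the limit was not always enough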
# PDI turbidity: blocks human protein disulfide isomerase activity. PDI insulin aggregation turbidity, A650, 90 min. inhibition, % at 10 µM. 350,000 tested, 0.052% active. AID 588391;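 active = mean inhibition across replicates of 30% or more, whatever share of single replicates reach that level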
# SIRT5 inh: blocks human SIRT5 desuccinylation of peptide; inhibition, % at 15 µM; 330,000 tested, 1.1% active; Q9NXA8; Purified SirT5, succinyl-peptide AMC, trypsin-coupled fluorescence; AID 652115; in the data active = inhibition above about 15%
# Target sequence (Q9NXA8 whole entry, looked up): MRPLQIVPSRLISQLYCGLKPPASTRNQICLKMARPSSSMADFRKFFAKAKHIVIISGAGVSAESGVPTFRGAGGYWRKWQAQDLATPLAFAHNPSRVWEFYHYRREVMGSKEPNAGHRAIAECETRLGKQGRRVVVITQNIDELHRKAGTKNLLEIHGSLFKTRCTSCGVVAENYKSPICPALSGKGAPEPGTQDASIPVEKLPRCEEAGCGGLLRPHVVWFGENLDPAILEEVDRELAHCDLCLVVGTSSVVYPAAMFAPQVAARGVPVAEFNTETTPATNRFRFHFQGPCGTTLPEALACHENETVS
# Rtt109 HAT inh: C. albicans Rtt109 histone acetyltransferase inhibition; Q5AAJ8; purified Rtt109/Vps75, ThioGlo CoA-SH fluorescence, 4 h; inhibition, % at 34.9 µM; 330,000 tested, 0.16% active;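 active = inhibition of at least 50% in every replicate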
# DENV2 CPE: inhibitors of DENV2 cytopathic effect; CPE inhibition, % at 9.99 µM; AID 651640; 350,000 tested, 1.7% active; DENV2-infected cells, cytopathic effect rescue, plate reader; in the data active = CPE inhibition above about 20%, passing the limit was not always enough; tested in BHK-21 cells;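 note: 0% = median of neutral control wells and 100% = median of positive control wells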
# The depositor's hits bear a star; ? = inconclusive; · = no result shown; ! = repeats disagree. Hits are enriched below; roughly 2.3% of the tested compounds scored in any of these assays.
SMILES,ERp5 block,PDI turbidity,SIRT5 inh,Rtt109 HAT inh,DENV2 CPE
O=C(C[C@H]1C=C[C@@H](NC(=O)Nc2ccccc2)[C@@H](CO)O1)NCc1cccc(F)c1,0.5,·,-2.2,·,-9.4
Cc1ccc(S(=O)(=O)N(C)C[C@@H]2OCCCC[C@@H](C)Oc3ccc(NC(=O)Nc4ccc(C(F)(F)F)cc4)cc3C(=O)N([C@@H](C)CO)C[C@H]2C)cc1,-5.0,·,5.0,·,53.1*
O=C(CCN1CCCCC1)NCC[C@@H]1CC[C@H](NS(=O)(=O)c2cccc(F)c2)[C@@H](CO)O1,3.2,·,1.2,·,·
O=C(c1ccccc1F)N1C[C@H]2[C@@H](c3ccccc31)[C@H](CO)N2C(=O)c1ccncc1,5.7,·,5.2,·,21.9*
COc1ccc2c3c(n(C)c2c1)[C@@H](CO)N(C)CC31CN(S(=O)(=O)c2cn(C)cn2)C1,3.4,·,·,·,1.6
C/C=C/c1ccc([C@@H]2[C@H](CO)N(Cc3cncnc3)C23CN(C(=O)COC)C3)cc1,-0.7,·,-0.5,·,22.1*
C[C@H]1CN([C@@H](C)CO)C(=O)c2cc(-c3ccc(C#N)cc3)cnc2O[C@@H]1CN(C)C(=O)c1ccccc1,2.1,·,-7.7,·,13.9
COc1ccc(C(=O)C(CCC(CNC(C)(C)C)C(=O)c2ccc(OC)cc2)CNC(C)(C)C)cc1 (configuration not stated),·,3.6,·,61.7*,·
N#CCSc1ccccc1NC(=O)CN1C(=O)C(=O)N(Cc2ccccc2)C1=O,8.8,2.1,·,-1.3,40.6*
O=C(N/C(=C\c1ccc([N+](=O)[O-])cc1)C(=O)N1CCCCC1)c1ccccc1,4.0,7.1,16.1*,-11.7,-1.2
C[C@H](CO)N1C[C@H](C)[C@H](CN(C)Cc2ccc(Oc3ccccc3)cc2)Oc2ccc(NC(=O)CCC(F)(F)F)cc2C1=O,11.0,·,15.1*,·,?
C[C@@H]1CCCCO[C@H](CN(C)C(=O)Nc2ccc(C(F)(F)F)cc2)[C@H](C)CN([C@H](C)CO)C(=O)c2cc(NC(=O)C3CCCCC3)ccc2O1,-0.3,·,-1.5,·,32.4*
CCCN1[C@@H]2Cn3c(ccc(C4=CCCC4)c3=O)[C@H]1[C@@H](C(=O)NCCOC)[C@@H]2CO,0.6,·,-5.9,·,?
Cc1ccc(NC2=C(Cl)C(=O)c3ccccc3C2=O)cc1,-5.0,-8.6,-2.6,1.5,83.3*
CCCc1cc(=O)oc2c(C)c(OCC(=O)N3C[C@H]4C[C@@H](C3)c3cccc(=O)n3C4)ccc12,-2.0,·,·,0.4,28.7*
COc1ccc(CN2C(=O)CCC2(C)c2nnnn2Cc2ccccc2)cc1 (configuration not stated),-0.3,·,·,·,84.5*
O=C(O)CCCC(=O)N1CCc2cc(S(=O)(=O)N3CCc4ccccc43)ccc21,3.9,·,27.7*,-10.2,18.5
Cc1noc(C)c1NC(=O)Nc1cccc2c1O[C@@H](CN(C)C(=O)NC1CCCCC1)[C@@H](C)CN([C@@H](C)CO)C2=O,7.0,·,5.1,·,11.4
C[C@@H]1CN([C@@H](C)CO)C(=O)c2cc(NC(=O)Cn3cnnn3)ccc2O[C@@H]1CN(C)CC1CCCCC1,6.5,·,-3.5,·,·
COc1ccccc1C(=O)COC(=O)CCN=C1NS(=O)(=O)c2ccccc21,-7.0,8.0,2.8,-2.3,2.3
COc1ccc(-c2cc(C(=O)NCCCN3CCCC3=O)c3ccccc3n2)cc1,0.3,7.4,-9.5,-2.4,58.2*
Cc1noc(C)c1NC(=O)N(C)C[C@H]1Oc2ccc(NC(=O)NC(C)C)cc2CC(=O)N([C@@H](C)CO)C[C@@H]1C,4.8,·,-2.7,·,-2.2
CC[C@]12c3[nH]c4ccc(Cl)cc4c3CCN1C(=O)[C@@H](CC(=O)NCCC1=CCCCC1)C[C@@H]2C(=O)N1CCN(C(=O)C2CC2)CC1,1.5,7.1,17.8*,7.5,16.3
COc1ccc(NC(=O)N(C)C[C@@H]2Oc3ccc(NS(=O)(=O)c4cn(C)cn4)cc3CC(=O)N([C@H](C)CO)C[C@@H]2C)cc1,-1.2,·,3.1,·,77.1*
CCC(=O)Nc1ccc2c(c1)C(=O)N(C)C[C@@H](OC)[C@@H](C)CN(CC1CCCCC1)[C@H](C)CO2,-6.0,·,10.2,·,-12.0
SMILES,ERp5 block,PDI turbidity,SIRT5 inh,Rtt109 HAT inh,DENV2 CPE
CC1CCC(NC(=O)CN2C(=O)NC3(CCCCCC3)C2=O)CC1 (configuration not stated),-2.7,-8.6,16.4*,0.5,1.6
Clc1cccc(C2=NOC(c3nnc(-c4ccccc4)o3)C2)c1 (configuration not stated),0.4,-2.6,·,3.6,34.6*
C[C@@H]1CCCCO[C@H](CN(C)C(=O)c2ccccc2)[C@@H](C)CN([C@@H](C)CO)C(=O)c2cc(NC(=O)NC3CCCCC3)ccc2O1,1.0,·,6.6,·,-8.5
C[C@@H]1CN([C@H](C)CO)C(=O)c2cc(NC(=O)C3CCCCC3)ccc2O[C@@H](C)CCCCO[C@H]1CN(C)C(=O)Nc1ccc(C(F)(F)F)cc1,-0.1,·,-3.0,·,-1.4
Cc1cc(O)c(C(C)C)cc1NC(=S)Nc1cc(C(C)C)c(O)cc1C,0.4,6.5,-5.5,3.6,74.0*
N#Cc1ccc(-c2ccc([C@H]3[C@@H](CO)N4C(=O)CN(C(=O)C5CCCCC5)C[C@@H]34)cc2)cc1,-5.5,·,-6.8,·,6.7
COc1ccc(S(=O)(=O)Nc2ccc3c(c2)C(=O)N([C@H](C)CO)C[C@@H](C)[C@H](CN(C)S(=O)(=O)c2ccc(F)cc2)OCCCC[C@H](C)O3)cc1,14.4,·,10.3,·,-5.5
CCCN1[C@H](C(=O)OC)[C@@H](CO)[C@@H]2Cn3c(ccc(-c4ccc(F)cc4)c3=O)[C@@H]21,-2.3,·,-9.5,·,1.5
CCN1C(=O)[C@H]2[C@@H](c3ccc(OC)cc3)N3C(=O)CN(CCOC)C(=O)[C@@]3(C)[C@H]2C1=O,-2.8,-4.2,-4.8,-2.6,98.4*
CC(Oc1ccccc1Cl)C(=O)N1CCOCC1 (configuration not stated),2.9,-0.9,0.2,-0.8,107.2*
Cc1ccn2c(=O)nc(SCC(=O)OCc3ccccc3)nc2c1,0.4,5.2,-1.7,-11.8,1.4
CCC(=O)N1CCc2cc(S(=O)(=O)N3CCc4ccccc43)ccc21,·,-7.9,·,-7.6,·
CCOC(=O)[C@]12CCCC=C1N(Cc1cccc3ccccc13)C(=O)[C@H](CC(=O)NCc1ccccc1)C2,1.3,·,-7.5,·,2.1
C[C@@H]1CCCCO[C@@H](CN(C)C(=O)Nc2ccc(C(F)(F)F)cc2)[C@H](C)CN([C@@H](C)CO)C(=O)c2cc(NC(=O)Nc3ccc(F)cc3)ccc2O1,-0.7,·,14.3,·,1.2
Cc1noc(C)c1NC(=O)N(C)C[C@H]1Oc2c(NS(=O)(=O)c3ccccc3)cccc2C(=O)N([C@@H](C)CO)C[C@H]1C,-16.1,·,2.9,·,27.8*
COc1cccc(NC(=O)N2C[C@H](O)COC[C@@H]3O[C@@H](CC(=O)NC4CCC4)CC[C@H]32)c1,-0.2,·,5.2,·,4.6
C[C@H](NC(=O)c1nc[nH]c1C(=O)N[C@@H](CCCCNC(=O)OC(C)(C)C)C(=O)OC(C)(C)C)C(=O)OCc1ccccc1,5.1,1.4,1.6,-2.4,?
COc1cccc(S(=O)(=O)N(C)C[C@@H]2Oc3cc(C4=CCCCC4)ccc3S(=O)(=O)N([C@@H](C)CO)C[C@@H]2C)c1,-8.6,·,21.4*,·,-2.1
C[C@H](CO)N1C[C@H](C)[C@H](CN(C)Cc2ccc3c(c2)OCO3)Oc2ccc(NS(=O)(=O)c3cn(C)cn3)cc2CC1=O,·,·,·,·,-8.4

# Source: PubChem BioAssay
